Experimental data reported in PubChem BioAssay (NCI).
The panel holds about 79,000 compounds, 15% with a hit somewhere; the sample as a whole holds those more often. Activity calls are given as the source filed them. Rule as the data show it: active = growth inhibition above about 70%; inactive = the rest.

Columns and labels:
[1] = NCI Yeast Anticancer Drug Screen. Data for the rad52 strain (AID 147);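 also: 0% = growth of vehicle-treated control cultures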; settings: S. cerevisiae rad52 mutant growth inhibition, hits give high values
In short: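 Inhibition of yeast growth, referenced to vehicle controls, was the measured output for a strain with defective DNA damage repair.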

[2] = NCI Yeast Anticancer Drug Screen. Data for the wt1 strain (AID 149);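 also: 0% = growth of vehicle-treated wt1 cultures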; settings: S. cerevisiae wt1 strain (SPY 50644) growth inhibition, hits give high values
In short: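 Using yeast strain wt1, compound-induced growth inhibition was determined against vehicle-treated cultures.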

[3] = NCI Yeast Anticancer Drug Screen. Data for the rad50EPP+ strain (AID 151);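 also: 0% = growth of vehicle-treated control cultures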; settings: S. cerevisiae rad50 mutant strain, hits give high values
In short: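 Genetically defined yeast (rad50EPP+, DNA damage repair alteration) is grown with compound, and inhibition of growth is expressed relative to vehicle-treated controls.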

[4] = NCI Yeast Anticancer Drug Screen. Data for the mgt1 strain (AID 153); settings: S. cerevisiae mgt1 mutant growth inhibition, hits give high values
In short: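 In the mgt1 strain, test compounds were added and growth inhibition was determined relative to vehicle-treated controls.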

[5] = NCI Yeast Anticancer Drug Screen. Data for the rad50 strain (AID 155);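 also: 0% = growth of vehicle-only cultures of the same strain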; settings: S. cerevisiae rad50 strain growth inhibition, hits give high values
In short: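 Relative growth inhibition (compound vs vehicle) was measured in yeast with a defined repair-gene alteration.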

[6] = NCI Yeast Anticancer Drug Screen. Data for the mec2-1 strain (AID 157); settings: S. cerevisiae mec2-1 strain, hits give high values
In short: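 Each compound was tested on mec2-1 yeast, a strain altered in DNA damage repair or cell cycle control. Growth inhibition is reported relative to vehicle.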

[7] = NCI Yeast Anticancer Drug Screen. Data for the rad14 strain (AID 159);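 also: 0% = growth of vehicle-treated control cultures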; settings: S. cerevisiae rad14 strain growth inhibition, hits give high values
In short: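 Screen for anticancer potential: a yeast strain altered in DNA damage repair is grown with compound, and reduced growth is quantified against vehicle controls.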

[8] = NCI Yeast Anticancer Drug Screen. Data for the sgs1 mgt1 strain (AID 161);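 also: 0% = growth of cultures given vehicle only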; settings: S. cerevisiae sgs1 mgt1 strain, hits give high values
In short: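 Read-out: growth inhibition vs vehicle controls. Cells: mutant yeast strain deficient in DNA damage repair.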

[9] = NCI Yeast Anticancer Drug Screen. Data for the CLN2oe strain (AID 163);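 also: 0% = growth of vehicle-only control cultures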; settings: S. cerevisiae CLN2oe strain, hits give high values
In short: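 First, the altered yeast strain was treated with each compound; second, its growth was measured; finally, inhibition was derived by comparison with vehicle controls.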

[10] = NCI Yeast Anticancer Drug Screen. Data for the cln2 rad14 strain (AID 165);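 also: 0% = growth equal to vehicle treated cultures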; settings: S. cerevisiae cln2 rad14 strain, hits give high values
In short: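 Test compounds were added to cln2 rad14 yeast cultures; inhibition of growth was then determined by comparison with vehicle treatment.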

[11] = NCI Yeast Anticancer Drug Screen. Data for the bub3 strain (AID 167); settings: S. cerevisiae bub3 mutant strain, hits give high values
In short: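 Screening used yeast with an engineered genetic alteration affecting cell cycle control. Compound-exposed cultures were compared with vehicle cultures, and reduced growth was taken as inhibition.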

[12] = NCI Yeast Anticancer Drug Screen. Data for the wt2 strain (AID 169);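 also: 0% = growth of vehicle-treated yeast cultures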; settings: S. cerevisiae wt2 strain growth inhibition, hits give high values
In short: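 The panel's yeast strains carry defined changes in DNA repair or cell cycle genes. Each strain is grown with compound, and growth loss is scored relative to vehicle.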

[13] = NCI Yeast Anticancer Drug Screen. Data for the mlh1 strain (AID 171);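 also: 0% = growth of vehicle-treated control cultures of the same strain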; settings: S. cerevisiae mlh1 strain growth inhibition, hits give high values
In short: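 Inhibition values reflect reduced yeast growth in the presence of compound, referenced to vehicle controls, using a strain chosen for its alteration in DNA repair or cell cycle control.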

[14] = NCI Yeast Anticancer Drug Screen. Data for the sgs1 strain (AID 173);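 also: 0% = growth of vehicle-only control cultures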; settings: S. cerevisiae sgs1 mutant, hits give high values
In short: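 Vehicle-treated cultures served as reference for growth inhibition of a yeast strain altered in DNA damage repair or cell cycle control after compound exposure.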

[15] = NCI Yeast Anticancer Drug Screen. Data for the mlh1 rad18 strain (AID 175); settings: S. cerevisiae mlh1 rad18 strain growth inhibition, hits give high values
In short: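 Inhibition values reflect reduced growth of mutant yeast versus vehicle-treated controls following compound exposure; the mutations affect DNA damage repair.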

[16] = NCI Yeast Anticancer Drug Screen. Data for the rad18 strain (AID 177); settings: S. cerevisiae rad18 mutant growth inhibition, hits give high values
In short: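 Steps: expose repair-mutant yeast to compound; measure growth; express as inhibition relative to vehicle control.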

[17] = at 5.0 µM (retest, dose inferred, filed as 0.5)
[18] = at 50.0 µM (retest, dose inferred, filed as 5.0)

Measured: growth inhibition

COc1cc(O)c2c(O)c3c(c4c2c1[C@]1(C4)C(C)=CCCC1(C)C)[C@H](O)[C@@]1(O)CC(=O)C(C(N)=O)=C(O)[C@@]1(O)C3=O
inactive: [1]; at 1.2 µM -1% | [2]; at 1.2 µM -16% | [2]; at 3.7 µM 56% | [3]; at 1.2 µM -52% | [3]; at 3.7 µM 60% | [4]; at 1.2 µM -16% | [5]; at 1.2 µM -37% | [5]; [17] 2% | [6]; at 1.2 µM -36% | [7]; at 1.2 µM -57% | [7]; at 3.7 µM 50% | [8]; [17] 21% | [9]; at 1.2 µM -6% | [10]; [17] 1% | [11]; at 1.2 µM -1% | [11]; [17] -7% | [12]; at 1.2 µM -30% | [12]; at 3.7 µM -16% | [13]; at 1.2 µM -21% | [13]; at 3.7 µM 67% | [14]; at 1.2 µM -38% | [15]; [17] -5% | [16]; at 1.2 µM -21%
active: [1]; at 3.7 µM 92% | [1]; at 11.0 µM 98% | [1]; at 33.0 µM 98% | [1]; at 100.0 µM 95% | [2]; at 11.0 µM 98% | [2]; at 33.0 µM 97% | [2]; at 100.0 µM 93% | [3]; at 11.0 µM 97% | [3]; at 33.0 µM 96% | [3]; at 100.0 µM 89% | [4]; at 3.7 µM 94% | [4]; at 11.0 µM 99% | [4]; at 33.0 µM 98% | [4]; at 100.0 µM 93% | [5]; at 3.7 µM 87% | [5]; at 11.0 µM 97% | [5]; at 33.0 µM 96% | [5]; [18] 97% | [5]; at 50.0 µM 97% | [5]; at 100.0 µM 92% | [6]; at 3.7 µM 87% | [6]; [17] 83% | [6]; at 11.0 µM 98% | [6]; at 33.0 µM 98% | [6]; [18] 98% | [6]; at 50.0 µM 98.7% | [6]; at 100.0 µM 94% | [7]; at 11.0 µM 97% | [7]; at 33.0 µM 97% | [7]; at 100.0 µM 93% | [8]; [18] 98% | [8]; at 50.0 µM 98.7% | [9]; at 3.7 µM 94% | [9]; at 11.0 µM 98% | [9]; at 33.0 µM 97% | [9]; at 100.0 µM 93% | [10]; [18] 98% | [10]; at 50.0 µM 98.1% | [11]; at 3.7 µM 77% | [11]; at 11.0 µM 98% | [11]; at 33.0 µM 97% | [11]; [18] 98% | [11]; at 50.0 µM 98.2% | [11]; at 100.0 µM 94% | [12]; at 11.0 µM 97% | [12]; at 33.0 µM 96% | [12]; at 100.0 µM 95% | [13]; at 11.0 µM 97% | [13]; at 33.0 µM 97% | [13]; at 100.0 µM 95% | [14]; at 3.7 µM 88% | [14]; at 11.0 µM 97% | [14]; at 33.0 µM 97% | [14]; at 100.0 µM 93% | [15]; [18] 97% | [15]; at 50.0 µM 96.8% | [16]; at 3.7 µM 85% | [16]; at 11.0 µM 97% | [16]; at 33.0 µM 97% | [16]; at 100.0 µM 95%
